The values below come from PubChem BioAssay (NCATS).

Records with an inconclusive call do not appear. Values without a mark were called inactive. Active and inactive are the calls of the source. The call rests on the fitted dose curve.

Sequence of Thyroid hormone receptor beta (Homo sapiens) (P10828 whole entry, looked up): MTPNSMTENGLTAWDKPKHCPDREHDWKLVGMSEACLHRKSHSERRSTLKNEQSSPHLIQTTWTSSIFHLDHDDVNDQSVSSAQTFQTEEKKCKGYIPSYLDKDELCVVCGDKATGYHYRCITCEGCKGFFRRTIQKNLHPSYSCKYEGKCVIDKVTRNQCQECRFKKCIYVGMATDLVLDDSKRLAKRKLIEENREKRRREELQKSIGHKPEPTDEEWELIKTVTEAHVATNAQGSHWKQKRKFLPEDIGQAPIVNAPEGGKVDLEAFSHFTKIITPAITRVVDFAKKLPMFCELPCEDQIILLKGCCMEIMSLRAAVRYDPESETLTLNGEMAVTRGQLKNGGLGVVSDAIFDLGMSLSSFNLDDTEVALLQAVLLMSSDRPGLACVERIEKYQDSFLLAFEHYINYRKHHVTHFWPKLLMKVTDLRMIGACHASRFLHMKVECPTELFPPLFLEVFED

This assay deals with Thyroid hormone receptor beta (Homo sapiens) (UniProt P10828). Description: qHTS assay for small molecule agonists of thyroid hormone receptor beta signaling (AID 588545). As to conditions: TR-UAS-bla GripTite HEK 293, beta-lactamase ratio, agonist mode, 18 h, percent of T3 response, DMSO as zero; series mostly up to 76.7 µM; activation: at the top concentration. The source says:
NIH Chemical Genomics Center [NCGC]
U.S. Environmental Protection Agency [EPA]
National Institutes of Environmental Health Sciences [NIEHS]
National Toxicology Program [NTP]
Thyroid hormone receptor (TR) belongs to nuclear hormone receptor superfamily. There are two subtypes for TR: TR-alpha and TR-beta. TR-beta plays a major role in regulating plasma cholesterol levels and it mediates the biological activities of thyroid hormone. Screening environmental chemicals on TR-beta signaling will provide important information for the mechanism of compound action.
NCGC Assay Protocol Summary
Using a beta-lactamase reporter-gene under control of the TR response element, a cell-based assay [GeneBLAzer TR-UAS-bla-GripTite assay developed by Invitrogen] was used to measure TR-beta signaling in agonist mode. TR-UAS-bla-GripTite HEK 293 cells were used with assay medium containing 2% charcoal/dextran FBS, 0.1 mM NEAA and 1 mM sodium pyruvate. The assay was performed in clear bottom black Greiner 1536-well plates. T3 was used as a positive control in the screen. Library compounds were measured for their ability to stimulate the reporter gene activity. Compounds were screened in a titration series in 1536-well format. The fluorescence intensity (405 nm excitation, 460/530 nm emission) was measured using an EnVision plate reader. Data was normalized relative to T3 control (10 nM, 100%), and DMSO only wells (basal, 0%). Concentration-response titration points for each compound were fitted to the Hill equation yielding concentrations of half-maximal stimulation (EC50) and maximal response (efficacy) values.
qHTS protocol for TR-beta beta-lactamase assay in agonist mode
[Step] [Parameter] [Value] [Description]
1. Reagent; 6 uL; 2500 cells/well
2. Incubation; 37 C for 4 hrs
- Dose response; start 3.8 uM, 1:3 dilutions, duplicates in first column
- Two columns of each 10 and 0.4 nM (finals) concentrations.
5. Incubation; 37 C for 18 hrs
6. Detection reagent; 1 uL of CCF4-dye
7. Incubation; RT for 2 hrs
8. Detection; Fluorescence; Envision plate reader
A general note: qHTS replaces the single test concentration by a dilution series.
For `Cc1c(N=C=O)cccc1N=C=O`, the outcome was inactive.
Turning to `S=C1NC=NC2N=CNC12` (stereo not given), the “activation” value was -39.2%.
On the same count and under the same terms, under `COc1c2ccoc2cc2oc(=O)ccc12` stands 2.73%; under `CC1=C2[C@H](/C=C(\C)C(=O)O)CC[C@@H](C)[C@H]2CC1`, -12.1%; under `CC1=CC(C)(C)Nc2ccccc21`, -5.23%.
The same measure, in the same setting: next, `O=S(=O)(O)c1ccccc1`: 3.79%.
Consider `Cc1ccccc1C`, for which the outcome was inactive.
On to `CCCCCCCCO`, for which the “activation” value is -9.89%.
For the compound `CCCCC(CC)CN` (stereo not given), the outcome was inactive.
As for `O=C(O[C@@H]1Cc2c(O)cc(O)cc2O[C@@H]1c1cc(O)c(O)c(O)c1)c1cc(O)c(O)c(O)c1`, the “activation” value is -1.71%.
Turning to `O=C(Nc1ccccc1)c1ccccc1O`, the “activation” value is -3.13%.
For the compound `COCC(=O)O`, the outcome was inactive.
In the case of `CC(=O)OC/C=C(\C)CCC=C(C)C`, the result was inactive.
In the case of `Cc1ccc(N)c([N+](=O)[O-])c1`, the result was inactive.
The same measure, in the same setting: next, `CC12CCC(CC1=O)C2(C)C` (stereo not given): “inactive”.
As to `Nc1ccc(S(=O)(=O)O)cc1`, the “activation” value was 20.1%.
For the compound `CCC(O)OC(O)CC` (stereo not given), the result was inactive.
Regarding `CCCN(CCC)C(=O)SCC`, the result was inactive.
As for `C=CC(C)(CCC=C(C)C)OC(C)=O` (stereo not given), the “activation” value is -4.11%.
`Clc1cc(Cl)c(Cl)c(Cl)c1Cl`: the result was inactive.
For `CCCCCCCCCCCC(=O)O`, the “activation” value is 9.99%.
`Cc1cccc([N+](=O)[O-])c1C`: the result was inactive.
Take `C1OCOCO1`: the “activation” value was -32.4%.
With `O=C(O)c1ccccc1C(c1ccc(O)cc1)c1ccc(O)cc1`, the outcome was inactive.
With `CCCCCCCCOC(=O)c1cc(O)c(O)c(O)c1`, the “activation” value was 1.3%.
Take `O=C1c2ccccc2C(=O)C1c1ccc2ccccc2n1`: the result was inactive.
Regarding `C=C(C)C1CC=C(C)C(O)C1` (stereo not given), the “activation” value is -19%.
`O[C@@H]([C@H](O)[C@@H](O)CBr)[C@@H](O)CBr`: the “activation” value was -19.3%.
Regarding `Cc1ccc([N+](=O)[O-])c(C)c1`, the outcome was inactive.
On the same count and under the same terms, next, `CC(C)=CCCC(C)CCO` (stereo not given): “inactive”; `ClCCCl`: “inactive”.
Consider `O=C(/C=C/c1ccc(O)c(O)c1)O[C@@H](C(=O)O)[C@@H](OC(=O)/C=C/c1ccc(O)c(O)c1)C(=O)O`, for which the “activation” value was -18.4%.
As for `Cc1ccc([N+](=O)[O-])cc1N`, the result was inactive.
As for `C[Si](C)(C)O[Si](C)(C)O[Si](C)(C)C`, the “activation” value is -4.4%.
For `CCC(C)c1ccccc1O` (stereo not given), the result was inactive.
As for `O=C1CCc2ccccc2O1`, the “activation” value was 1.24%.
Take `COC(=O)c1ccc(C)cc1`: the “activation” value was -2.96%.
Still for that read-out and setting: next, `CN(C)CCCCCCN(C)C`: 4.76%.
On to `c1ccccc1`, for which the result was inactive.
For `c1ccc2scnc2c1`, the “activation” value is -21.7%.
